This note sets out measurements from PubChem BioAssay (NCATS).

Molecules are shown by their SMILES. Inconclusive results are not listed. A number with no mark means an inactive call. The source made the active and inactive calls. The call rests on the fitted dose curve; in most records, active means well fitted inhibition curve with a large enough effect; inconclusive means small, poorly fitted or top-dose-only effect; inactive means flat fitted curve, though single readings scatter.
Potency means the concentration at half of the fitted maximal effect.

The test system of one assay is N140. Briefly: qHTS profiling for inhibitors of Plasmodium falciparum proliferation (AID 504749). Further: nearly all actives have a fitted effect of over 60% in size.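 On activity, negative = inhibition: 0% = DMSO vehicle and full inhibition = artemisinin control.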 Conditions: P. falciparum in erythrocytes, SYBR Green DNA, 72 h; series mostly up to 28.7 µM; activity, negative = inhibition: at the top concentration. The gist of the method:
(§1)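 P. falciparum-infected erythrocytes (0.3% parasitemia, 2.5% hematocrit final) were exposed to compounds for 72 h at 37 C in 5% CO2, then lysed with SYBR Green buffer overnight at room temperature; parasite DNA fluorescence was normalized to artemisinin and DMSO controls.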
Background: In qHTS, concentration-response curves come from the screen itself.
As to `CCCCCCCCCCCCCCNCCO`, the Potency is 14.1 µM (active).

Take `CCCCc1nc(Cl)c(CO)n1Cc1ccc(-c2ccccc2-c2nn[nH]n2)cc1`: the Potency is 12.6 µM (active).

As for `C=CCc1ccc(O)c(OC)c1`, the “activity, negative = inhibition” value was 11.3%.

Consider `CCN(CC)CCOC(=O)C(c1ccccc1)C1CCCCC1` (stereo not drawn), for which the “activity, negative = inhibition” value was -28.3%.

As to `C#C[C@]1(O)CC[C@H]2[C@@H]3CCc4cc(OC5CCCC5)ccc4[C@H]3CC[C@@]21C`, the “activity, negative = inhibition” value is -28.6%.

As to `O=S1(=O)c2cccc3cccc(c23)N1CCCN1CCN(c2ccc(F)cc2)CC1`, the “activity, negative = inhibition” value was 3.82%.

For the molecule `CCOc1ccc(Cc2nccc3cc(OCC)c(OCC)cc23)cc1OCC`, the “activity, negative = inhibition” value is -10.9% [at 12.8 µM].

As to `c1ccc(OCc2ccc(CCCN3CCOCC3)cc2)cc1`, the “activity, negative = inhibition” value was -0.431%.

As to `CN1CCC(=C2c3ccccc3Sc3ccccc32)CC1`, the Potency was 10 µM (active).

Consider `CN1C2CCC1CC(OC(=O)c1c[nH]c3ccccc13)C2` (stereo not drawn), for which the “activity, negative = inhibition” value was 17.8%.

For the molecule `Cc1cccc(C)c1NC(=O)CN1CCN(CCCC(c2ccc(F)cc2)c2ccc(F)cc2)CC1`, the Potency is 3.16 µM (active).

With `CC/C(=C(/CC)c1ccc(O)cc1)c1ccc(O)cc1`, the “activity, negative = inhibition” value is -22.3%.

Consider `O=C(CCN1CCC(c2ccccc2)C1)c1ccc2c(c1)OCCO2` (stereo not drawn), for which the “activity, negative = inhibition” value is -4.24%.

As to `Cc1cc(N)c2cc(NC(=O)Nc3ccc4nc(C)cc(N)c4c3)ccc2n1`, the Potency was 11.2 µM (active).

For the molecule `CC(=O)c1ccc2c(c1)N(CCCN1CCC(CCO)CC1)c1ccccc1S2`, the “activity, negative = inhibition” value was -19.7% [at 12.8 µM].

On to `CCN(CC)CCNC(=O)COc1ccc(Cl)cc1`, for which the Potency was 12.6 µM (active).

`OCc1ccccc1O`: the “activity, negative = inhibition” value is 10.3%.

For `CC(=O)Nc1c(I)cc(I)c(C(=O)O)c1I`, the “activity, negative = inhibition” value is 3.3%.

Consider `O=C1[C@H]2CCCC[C@H]2C(=O)N1CCCCN1CCN(c2nsc3ccccc23)CC1`, for which the “activity, negative = inhibition” value was -6.65%.

With `C[C@@H]1CN(CCCn2c3ccccc3c3ccccc32)C[C@H](C)N1`, the Potency was 12.6 µM (active).

The next assay concerns P93_24. The assay is described as above. As to conditions: P. falciparum in erythrocytes, SYBR Green DNA, 72 h; series mostly up to 28.7 µM; activity, negative = inhibition: at the top concentration. In short, it runs like this:
as §1
`CN(C(=O)CN(CCO)CC(=O)N(C)C(C)(C)Cc1ccccc1)C(C)(C)Cc1ccccc1`: the “activity, negative = inhibition” value was -21.3% [at 12.8 µM].

As for `C#C[C@]1(O)CC[C@H]2[C@@H]3CCc4cc(OC5CCCC5)ccc4[C@H]3CC[C@@]21C`, the “activity, negative = inhibition” value was -22.4%.

Consider `O=S1(=O)c2cccc3cccc(c23)N1CCCN1CCN(c2ccc(F)cc2)CC1`, for which the “activity, negative = inhibition” value was -18.9%.

On to `CCOc1ccc(Cc2nccc3cc(OCC)c(OCC)cc23)cc1OCC`, for which the “activity, negative = inhibition” value is -25.1% [at 12.8 µM].

`c1ccc(OCc2ccc(CCCN3CCOCC3)cc2)cc1`: the “activity, negative = inhibition” value was -20.3%.

`CN1CCC(=C2c3ccccc3Sc3ccccc32)CC1`: the Potency is 10 µM (active).

Regarding `C[C@@H](CN(C)C)CN1c2ccccc2Sc2ccccc21`, the “activity, negative = inhibition” value is -25.8% [at 12.8 µM].

With `CC(C)=CCC1C(=O)N(c2ccccc2)N(c2ccccc2)C1=O`, the “activity, negative = inhibition” value is -23.3%.

Regarding `O=C(N/N=C/c1ccccc1O)c1ccncc1`, the Potency is 10 µM (active).

For `CN1C2CCC1CC(OC(=O)c1c[nH]c3ccccc13)C2` (stereo not drawn), the “activity, negative = inhibition” value was -1.67%.

Turning to `Cc1cccc(C)c1NC(=O)CN1CCN(CCCC(c2ccc(F)cc2)c2ccc(F)cc2)CC1`, the Potency is 3.98 µM (active).

For the molecule `CC/C(=C(/CC)c1ccc(O)cc1)c1ccc(O)cc1`, the “activity, negative = inhibition” value was -13.6%.

As for `CC[N+](CC)(CCNC(=O)C(=O)NCC[N+](CC)(CC)Cc1ccccc1Cl)Cc1ccccc1Cl`, the Potency is 0.794 µM (active).

Regarding `Cc1ccc(O)c2ncccc12`, the “activity, negative = inhibition” value is -22.9%.

With `CCN(CC)CCNC(=O)COc1ccc(Cl)cc1`, the Potency is 11.2 µM (active).

As to `Oc1c(I)cc(Cl)c2cccnc12`, the “activity, negative = inhibition” value was -13.7%.

As for `OCc1ccccc1O`, the “activity, negative = inhibition” value was -1.81%.

Turning to `COc1cc2c(cc1OC)C(C(C(=O)N(CCc1ccc(OC)c(OC)c1OC)CCc1ccc(OC)c(OC)c1OC)c1ccccc1)=NCC2` (stereo not drawn), the Potency is 2.24 µM (active).

As to `C[C@@H]1CN(CCCn2c3ccccc3c3ccccc32)C[C@H](C)N1`, the Potency is 5.01 µM (active).

The next assay deals with P94_40. Described as above. As to conditions: P. falciparum in erythrocytes, SYBR Green DNA, 72 h; series mostly up to 28.7 µM; activity, negative = inhibition: at the top concentration. The gist of the method:
as §1
As for `CCCCc1nc(Cl)c(CO)n1Cc1ccc(-c2ccccc2-c2nn[nH]n2)cc1`, the Potency was 10 µM (active).

`C=CCc1ccc(O)c(OC)c1`: the “activity, negative = inhibition” value is 13.4%.

Turning to `CCN(CC)CCOC(=O)C(c1ccccc1)C1CCCCC1` (stereo not drawn), the “activity, negative = inhibition” value was -26.3%.

Take `CNCCC(Oc1ccccc1C)c1ccccc1` (stereo not drawn): the “activity, negative = inhibition” value is -20.8%.

With `CN(C(=O)CN(CCO)CC(=O)N(C)C(C)(C)Cc1ccccc1)C(C)(C)Cc1ccccc1`, the “activity, negative = inhibition” value was -4.79% [at 12.8 µM].

Take `O=C1OC(c2ccc(O)cc2)(c2ccc(O)cc2)c2ccccc21`: the “activity, negative = inhibition” value was 11.4%.

As for `CCOc1ccc(Cc2nccc3cc(OCC)c(OCC)cc23)cc1OCC`, the “activity, negative = inhibition” value was -11.9% [at 12.8 µM].

`c1ccc(OCc2ccc(CCCN3CCOCC3)cc2)cc1`: the “activity, negative = inhibition” value was -7.34%.

Consider `CN1CCC(=C2c3ccccc3Sc3ccccc32)CC1`, for which the Potency was 10 µM (active).

As to `CCCCCCCCCCCCCCCC[N+](C)(C)CCN(Cc1ccc(OC)cc1)c1ncccn1`, the “activity, negative = inhibition” value is -22.2% [at 12.8 µM].

For the molecule `O=C(N/N=C/c1ccccc1O)c1ccncc1`, the Potency is 10 µM (active).

With `CN1C2CCC1CC(OC(=O)c1c[nH]c3ccccc13)C2` (stereo not drawn), the “activity, negative = inhibition” value was 6.33%.

For the molecule `CC[N+](CC)(CCNC(=O)C(=O)NCC[N+](CC)(CC)Cc1ccccc1Cl)Cc1ccccc1Cl`, the Potency is 0.316 µM (active).

Turning to `Oc1c(I)cc(I)c2cccnc12`, the Potency is 11.2 µM (active).

As to `CCOC(=O)/C=C(C)/C=C/C=C(C)/C=C/c1c(C)cc(OC)c(C)c1C`, the Potency is 8.91 µM (active).

On to `Cc1cc(N)c2cc(NC(=O)Nc3ccc4nc(C)cc(N)c4c3)ccc2n1`, for which the Potency is 12.6 µM (active).

For `C[C@@H]1C[C@H]2[C@@H]3CCC4=CC(=O)C=C[C@]4(C)[C@@]3(F)[C@@H](O)C[C@]2(C)[C@H]1C(=O)CO`, the “activity, negative = inhibition” value was -22.1%.

As to `CC(=O)c1ccc2c(c1)N(CCCN1CCC(CCO)CC1)c1ccccc1S2`, the “activity, negative = inhibition” value was -0.499% [at 12.8 µM].

For `Oc1c(I)cc(Cl)c2cccnc12`, the Potency is 12.6 µM (active).

For the molecule `OCc1ccccc1O`, the “activity, negative = inhibition” value was 6.3%.

As for `CC(=O)Nc1c(I)cc(I)c(C(=O)O)c1I`, the “activity, negative = inhibition” value is 7.45%.

Regarding `COc1cc2c(cc1OC)C(C(C(=O)N(CCc1ccc(OC)c(OC)c1OC)CCc1ccc(OC)c(OC)c1OC)c1ccccc1)=NCC2` (stereo not drawn), the Potency was 2.51 µM (active).

In the case of `O=C1[C@H]2CCCC[C@H]2C(=O)N1CCCCN1CCN(c2nsc3ccccc23)CC1`, the “activity, negative = inhibition” value was -2.48%.

Take `C[C@@H]1CN(CCCn2c3ccccc3c3ccccc32)C[C@H](C)N1`: the Potency is 8.91 µM (active).
